Experimental data: the supplement of paper PMC7411054
Where a name gives a salt, the structure may show the parent alone.

Key:
Assay in all cases: lowest phenotypically active concentration; higher = less potent
Details in all cases: treatment time: 24 h
[1] = system: HepG2-GM130-SQSTM1
In short: (§1)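 Phenotypic activity depended on meeting both a deviation and a reproducibility criterion. The fifteen gene-edited A549, HepG2 and WPMY1 reporter lines were treated at 0.3, 1, 3 or 9 µM for 24 h, four wells each, then imaged live with features normalised to solvent control wells. Deviation required ≥3 of 4 wells past the 95th percentile of control Euclidean distances, and reproducibility a median replicate Pearson correlation above the 95th percentile of non-replicates.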

[2] = system: HepG2-TUBA1B-RELA
In short: as §1

[3] = system: WPMY1-ACTB-RAB5A
In short: as §1

[4] = system: WPMY1-CANX-COX4
In short: as §1

[5] = system: WPMY1-TP53BP1-CLTA
In short: as §1

[6] = system: WPMY1-TUBA1B-RELA
In short: as §1

[7] = system: HepG2-TP53BP1-CLTA
In short: as §1

[8] = system: A549-TP53BP1-CLTA
In short: as §1

[9] = system: HepG2-CANX-COX4
In short: as §1

[10] = system: A549-CANX-COX4
In short: as §1

Cc1ccc(S(=O)(=O)c2ccc([N+](=O)[O-])o2)cc1
lowest phenotypically active concentration [1]: 9 µM
lowest phenotypically active concentration [2]: 3 µM
lowest phenotypically active concentration [3]: 3 µM
lowest phenotypically active concentration [4]: 9 µM
lowest phenotypically active concentration [5]: 3 µM
lowest phenotypically active concentration [6]: 9 µM

Cn1cc(-c2cnc3ccc4ccc(CS(=O)(=O)NCc5ccccn5)cc4c(=O)c3c2)cn1
lowest phenotypically active concentration [4]: 3 µM

CC[C@H](CO)Nc1nc(Nc2cccc(-c3ccccn3)c2)c2ncn(C(C)C)c2n1 [(R)-DRF053 dihydrochloride]
lowest phenotypically active concentration [1]: 9 µM
lowest phenotypically active concentration [7]: 9 µM
lowest phenotypically active concentration [2]: 9 µM
lowest phenotypically active concentration [4]: 9 µM
lowest phenotypically active concentration [6]: 9 µM

CN1c2ccc([N+](=O)[O-])cc2N=C(c2ccc(C(=O)O)cc2)c2cc3c(cc21)C(C)(C)CCC3(C)C
lowest phenotypically active concentration [2]: 9 µM

Cc1ccc(NC(=O)c2cccc(C(C)(C)C#N)c2)cc1Nc1ccc2ncn(C)c(=O)c2c1
lowest phenotypically active concentration [8]: 1 µM
lowest phenotypically active concentration [9]: ≤ 0.3 µM
lowest phenotypically active concentration [1]: ≤ 0.3 µM
lowest phenotypically active concentration [7]: ≤ 0.3 µM
lowest phenotypically active concentration [2]: ≤ 0.3 µM
lowest phenotypically active concentration [3]: 3 µM
lowest phenotypically active concentration [4]: 9 µM
lowest phenotypically active concentration [5]: 9 µM

CC1CNCCN1S(=O)(=O)c1cccc2cnccc12 (stereo not given) [H-7 dihydrochloride]
lowest phenotypically active concentration [9]: 9 µM
lowest phenotypically active concentration [1]: 9 µM
lowest phenotypically active concentration [2]: 9 µM
lowest phenotypically active concentration [3]: 9 µM
lowest phenotypically active concentration [4]: 9 µM
lowest phenotypically active concentration [6]: 9 µM

COc1ccc(CCc2nc3cc(-c4c(C)noc4C)ccc3n2C[C@H](C)N2CCOCC2)cc1Cl
lowest phenotypically active concentration [9]: 9 µM
lowest phenotypically active concentration [1]: 9 µM
lowest phenotypically active concentration [7]: 9 µM
lowest phenotypically active concentration [2]: 9 µM
lowest phenotypically active concentration [3]: 9 µM
lowest phenotypically active concentration [6]: 9 µM

O=C(Nc1ccncc1)c1cc([N+](=O)[O-])ccc1Cl
lowest phenotypically active concentration [8]: 9 µM
lowest phenotypically active concentration [9]: 3 µM
lowest phenotypically active concentration [1]: 9 µM
lowest phenotypically active concentration [7]: 9 µM
lowest phenotypically active concentration [2]: 9 µM
lowest phenotypically active concentration [4]: 9 µM
lowest phenotypically active concentration [6]: 9 µM

O=C(CCCCCCC(=O)Nc1ccc([C@H]2O[C@@H](CSc3nc(-c4ccccc4)c(-c4ccccc4)o3)C[C@@H](c3ccc(CO)cc3)O2)cc1)NO [Tubacin]
lowest phenotypically active concentration [3]: 9 µM
lowest phenotypically active concentration [4]: 9 µM
lowest phenotypically active concentration [5]: 9 µM
lowest phenotypically active concentration [6]: 9 µM

CCOC(=O)c1c2c3c(cccc3[nH]c1=O)C(=O)c1ccccc1-2
lowest phenotypically active concentration [7]: ≤ 0.3 µM

CC(C)(C)n1nc(-c2ccc(Cl)cc2)c2c(N)ncnc21
lowest phenotypically active concentration [7]: 3 µM

CCN1/C(=C/C(C)=O)Sc2ccc(O)cc21
lowest phenotypically active concentration [8]: 9 µM
lowest phenotypically active concentration [3]: 9 µM
lowest phenotypically active concentration [5]: 9 µM

Nc1ncnc2c1c(-c1ccc(Oc3ccccc3)cc1)nn2C1CCCC1
lowest phenotypically active concentration [5]: 3 µM

Cc1nc2sccn2c(=O)c1CCN1CCC(=C(c2ccc(F)cc2)c2ccc(F)cc2)CC1 [Ritanserin]
lowest phenotypically active concentration [1]: 9 µM
lowest phenotypically active concentration [2]: 9 µM

CC[C@H](Nc1ncnc2[nH]cnc12)c1nc2cccc(F)c2c(=O)n1-c1ccccc1 [idelalisib]
lowest phenotypically active concentration [3]: 9 µM

N=C(N)NC(=N)NCCc1ccccc1 [phenformin]
lowest phenotypically active concentration [10]: 9 µM

CCOC(=O)N1CCC(=C2c3ccc(Cl)cc3CCc3cccnc32)CC1 [loratadine]
lowest phenotypically active concentration [9]: 3 µM

O=C1NCCCc2c1oc1ccc(O)cc21
lowest phenotypically active concentration [9]: 9 µM
lowest phenotypically active concentration [2]: 9 µM
lowest phenotypically active concentration [3]: 9 µM
lowest phenotypically active concentration [6]: 9 µM

O=C(O/N=C1\c2ccccc2-c2nc3ccccc3nc21)c1ccco1
lowest phenotypically active concentration [3]: 9 µM
lowest phenotypically active concentration [4]: 9 µM
lowest phenotypically active concentration [5]: 9 µM
lowest phenotypically active concentration [6]: 3 µM

O=c1cc(N2CCOCC2)oc2c(-c3ccccc3)cccc12
lowest phenotypically active concentration [8]: 9 µM
lowest phenotypically active concentration [1]: 9 µM
lowest phenotypically active concentration [7]: 9 µM
lowest phenotypically active concentration [2]: 9 µM
lowest phenotypically active concentration [3]: 9 µM
lowest phenotypically active concentration [4]: 9 µM
lowest phenotypically active concentration [5]: 9 µM

Cc1cc(C(C)Nc2ccccc2)c2nc(N3CCOCC3)cc(=O)n2c1 (stereo not given)
lowest phenotypically active concentration [4]: 9 µM

CC(C)(C)c1cc(/C=C(\C#N)C(N)=S)cc(C(C)(C)C)c1O
lowest phenotypically active concentration [10]: 9 µM
lowest phenotypically active concentration [8]: 9 µM
lowest phenotypically active concentration [9]: 9 µM
lowest phenotypically active concentration [1]: 9 µM
lowest phenotypically active concentration [7]: 9 µM
lowest phenotypically active concentration [2]: 9 µM
lowest phenotypically active concentration [5]: 9 µM

COC(=O)C1=CO[C@@H](C)[C@H]2CN3CCc4c([nH]c5ccccc45)[C@@H]3C[C@H]12 [Ajmalicine hydrochloride]
lowest phenotypically active concentration [10]: 9 µM
lowest phenotypically active concentration [9]: 9 µM
lowest phenotypically active concentration [7]: 9 µM
lowest phenotypically active concentration [4]: 9 µM

CC(C)(C)c1ccc(S(=O)(=O)/C=C/C#N)cc1
lowest phenotypically active concentration [1]: 9 µM
lowest phenotypically active concentration [2]: 9 µM
lowest phenotypically active concentration [4]: 9 µM
lowest phenotypically active concentration [5]: 9 µM

Cc1cccc(CN2CCN(C(c3ccccc3)c3ccc(Cl)cc3)CC2)c1 (stereo not given) [Meclizine dihydrochloride]
lowest phenotypically active concentration [2]: 9 µM

O=c1c(-c2ccc(O)cc2)coc2cc(O)cc(O)c12 [Genistein]
lowest phenotypically active concentration [8]: 9 µM
lowest phenotypically active concentration [3]: 9 µM
lowest phenotypically active concentration [4]: 9 µM
lowest phenotypically active concentration [5]: 9 µM
lowest phenotypically active concentration [6]: 9 µM

C[C@@H]1CCN(C(=O)CC#N)C[C@@H]1N(C)c1ncnc2[nH]ccc12
lowest phenotypically active concentration [9]: 9 µM
lowest phenotypically active concentration [1]: 9 µM
lowest phenotypically active concentration [7]: 9 µM

N=C1NC(=O)/C(=C\c2ccc(O)cc2)S1 [Mirin]
lowest phenotypically active concentration [3]: 9 µM

Nc1ncnc2c1nc(Br)n2[C@@H]1O[C@@H]2COP(=O)(O)O[C@H]2[C@H]1O [8-Bromo-cAMP, sodium salt]
lowest phenotypically active concentration [4]: 9 µM

Cc1cccc(C)c1OCC(C)N (stereo not given) [mexiletine]
lowest phenotypically active concentration [10]: ≤ 0.3 µM
lowest phenotypically active concentration [8]: ≤ 0.3 µM

Cc1cccc(-c2n[nH]cc2-c2ccc(F)c(-c3cnn(CCO)c3)c2)n1
lowest phenotypically active concentration [9]: 9 µM
lowest phenotypically active concentration [7]: 9 µM
lowest phenotypically active concentration [3]: 9 µM
lowest phenotypically active concentration [4]: 9 µM
lowest phenotypically active concentration [5]: 9 µM
lowest phenotypically active concentration [6]: 9 µM

Cn1cc(-c2ccc3nnc(Sc4ccc5ncccc5c4)n3n2)cn1
lowest phenotypically active concentration [10]: 1 µM
lowest phenotypically active concentration [8]: 1 µM

Cc1cccc(-c2nn(C(=S)Nc3ccccc3)cc2-c2ccnc3ccccc23)n1
lowest phenotypically active concentration [10]: 9 µM
lowest phenotypically active concentration [9]: 3 µM
lowest phenotypically active concentration [1]: 9 µM
lowest phenotypically active concentration [7]: 9 µM
lowest phenotypically active concentration [2]: 9 µM
lowest phenotypically active concentration [3]: 9 µM
lowest phenotypically active concentration [4]: 9 µM
lowest phenotypically active concentration [5]: 1 µM
lowest phenotypically active concentration [6]: 9 µM

COc1cc(C)c(/C=C/C(C)=C/C=C/C(C)=C/C(=O)O)c(C)c1C [acitretin]
lowest phenotypically active concentration [4]: 9 µM

Cc1c[nH]c2ncnc(-c3ccc(NC(=O)N(CCO)c4ccccc4)cc3)c12
lowest phenotypically active concentration [6]: 9 µM

C[C@@H]1CN(Cc2ccc(F)cc2)[C@@H](C)CN1C(=O)c1cc2c(C(=O)C(=O)N(C)C)cn(C)c2cc1Cl [SCIO 469 hydrochloride]
lowest phenotypically active concentration [9]: 1 µM
lowest phenotypically active concentration [7]: 9 µM
lowest phenotypically active concentration [2]: 9 µM
lowest phenotypically active concentration [3]: 1 µM
lowest phenotypically active concentration [4]: 3 µM

O=C(O)COc1ccc(Br)cc1/C=C1\SC(=S)N(Cc2cccnc2)C1=O
lowest phenotypically active concentration [1]: 3 µM

CC1=C(/C=C/C(C)=C/C=C/C(C)=C/C(=O)O)C(C)(C)CCC1 [isotretinoin]
lowest phenotypically active concentration [9]: ≤ 0.3 µM
lowest phenotypically active concentration [5]: 3 µM

CC(C)N(CCCNC(=O)Nc1ccc(C(C)(C)C)cc1)C[C@H]1O[C@@H](n2cc(Br)c3c(N)ncnc32)[C@H](O)[C@@H]1O
lowest phenotypically active concentration [8]: 3 µM
lowest phenotypically active concentration [9]: 9 µM
lowest phenotypically active concentration [1]: 3 µM
lowest phenotypically active concentration [7]: 1 µM
lowest phenotypically active concentration [2]: 9 µM
lowest phenotypically active concentration [3]: 3 µM
lowest phenotypically active concentration [4]: 3 µM
lowest phenotypically active concentration [5]: 9 µM
lowest phenotypically active concentration [6]: 9 µM

c1ccc(-c2n[nH]cc2-c2ccnc3ccccc23)nc1
lowest phenotypically active concentration [9]: 9 µM
lowest phenotypically active concentration [1]: 9 µM
lowest phenotypically active concentration [7]: 9 µM
lowest phenotypically active concentration [3]: 9 µM
lowest phenotypically active concentration [4]: 9 µM

CC1(C)CCC(C)(C)c2cc(C(O)C(=O)Nc3ccc(C(=O)O)cc3F)ccc21 (stereo not given)
lowest phenotypically active concentration [9]: 9 µM

O=c1cc(N2CCOCC2)oc2c1ccc1ccccc12
lowest phenotypically active concentration [6]: 9 µM

Clc1ccc(C(c2ccc(Cl)cc2)[n+]2ccn(CC(OCc3ccc(Cl)cc3Cl)c3ccc(Cl)cc3Cl)c2)cc1 (stereo not given) [Calmidazolium chloride]
lowest phenotypically active concentration [2]: 3 µM
lowest phenotypically active concentration [4]: 3 µM
lowest phenotypically active concentration [6]: 3 µM

O=C(/C=C/c1ccc(O)cc1)c1ccc(O)cc1O [Isoliquiritigenin]
lowest phenotypically active concentration [1]: 9 µM
lowest phenotypically active concentration [4]: 9 µM
lowest phenotypically active concentration [5]: 9 µM

Cc1c(C)c2c(c(C)c1O)CC[C@@](C)(CCC[C@H](C)CCC[C@H](C)CCCC(C)C)O2 [Tocopherol (R,S)]
lowest phenotypically active concentration [9]: 3 µM

C[C@H](NC(=O)c1sccc1OCc1ccc(Cl)cc1)c1ccccc1
lowest phenotypically active concentration [8]: 9 µM
lowest phenotypically active concentration [3]: ≤ 0.3 µM
lowest phenotypically active concentration [5]: 3 µM

COc1ccc(S(=O)(=O)ON=C2C=C(C)C(=O)C(C)=C2)cc1
lowest phenotypically active concentration [6]: 9 µM

CC(C)[C@@H](C)/C=C/[C@@H](C)[C@H]1CC[C@H]2C3=CC=C4C[C@@H](O)CC[C@]4(C)[C@H]3CC[C@]12C [Ergosterine]
lowest phenotypically active concentration [1]: 9 µM

Nc1nnc2[nH]c3ccccc3nc1-2
lowest phenotypically active concentration [9]: 9 µM

Cc1cc(C(=O)Nc2cccc(C(=O)Nc3cccc(C(F)(F)F)c3)c2)on1
lowest phenotypically active concentration [9]: 1 µM

CC(C)N(CCCNC(=O)Nc1ccc(C(C)(C)C)cc1)C[C@H]1O[C@@H](n2ccc3c(N)ncnc32)[C@H](O)[C@@H]1O
lowest phenotypically active concentration [1]: ≤ 0.3 µM
lowest phenotypically active concentration [7]: 1 µM
lowest phenotypically active concentration [2]: ≤ 0.3 µM
lowest phenotypically active concentration [6]: 3 µM

O=c1c(O)c(-c2ccc(O)cc2)oc2cc(O)cc(O)c12 [Kaempferol]
lowest phenotypically active concentration [4]: 9 µM
lowest phenotypically active concentration [5]: 9 µM

C[C@H](NC(=O)[C@@H](O)c1cc(F)cc(F)c1)C(=O)N[C@@H]1C(=O)N(C)c2ccccc2-c2ccccc21
lowest phenotypically active concentration [9]: 1 µM
lowest phenotypically active concentration [3]: ≤ 0.3 µM
lowest phenotypically active concentration [4]: 1 µM
